# Results: PubChem BioAssay (Tox21)
# Results filed as inconclusive are left out. Where a call stands in place of a potency, no number is given. Unmarked numbers belong to inactive results. Active and inactive are the calls of the source. Unless noted, the call rests on the fitted dose curve; in most records, active means well fitted curve in the direction sought with a large enough effect in the repeat runs; inconclusive means weak or mixed curves; inactive means no such curve, though single readings can be large; an effect the other way counts as inactive or inconclusive.
# Experiments:
# [1] = qHTS assay to identify small molecule agonists of the vitamin D receptor (VDR) signaling pathway - cell viability counter screen (AID 743224); further: nearly all actives have a fitted effect of over 50% in size
# How it was run: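 VDR-bla cells, 4 h after plating, exposed to compounds for 16 h at 37C; viability then read in the same wells as CellTiter-Glo luminescence after 30 min at room temperature, following the bla FRET read.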
# [2] = qHTS assay to identify small molecule antagonists of the vitamin D receptor (VDR) signaling pathway - cell viability counter screen (AID 743225); further: nearly all actives have a fitted effect of over 50% in size
# How it was run: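 Luminescent cell viability (CellTiter-Glo) in VDR-bla HEK 293T cells after 16 h compound exposure at 37C in the presence of 3 nM final 1-alpha,25-dihydroxy vitamin D3.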
# [3] = qHTS assay to identify small molecule agonists of the NFkB signaling pathway (AID 1159509; active means well fitted curve in the direction sought with a large enough effect in the signal ratio in the repeat runs, not every such curve was filed as active; the % refers to the signal ratio)
# How it was run: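 ME-180 NFkB-bla, 2,000 cells/well, overnight plating; cpd pinned in DMSO, 5 h 37 C; B/G FRET substrate 1.5 h RT; ex 405, em 460/530 nm.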
# [4] = qHTS assay to identify small molecule agonists of the NFkB signaling pathway - cell viability counter screen (AID 1159515; calls by dose curve; further: nearly all actives have a fitted effect of over 55% in size)
# How it was run: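 NFkB-bla ME-180 cells, 2,000/well, plated overnight at 37 C; compound added for 5 hr at 37 C. Viability read in the same wells as the bla reporter, by CellTiter-Glo luminescence after 30 min at room temperature.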
# [5] = qHTS assay to identify small molecule agonists of the endoplasmic reticulum stress response signaling pathway - cell viability counter screen (AID 1159517; calls by dose curve;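 further: HeLa cells carrying an ER stress response element beta-lactamase reporter; nearly all actives have a fitted effect of over 50% in size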)
# How it was run: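 CellTiter-Glo was added to wells already read for beta-lactamase FRET, and luminescence was recorded 30 min later. Cells: ESRE-bla HeLa, 1,500 per well, compound exposure 5 hr at 37 C.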
# [6] = qHTS assay to identify small molecule antagonists of the retinoid-related orphan receptor gamma (ROR-gamma) signaling pathway - cell viability counter screen (AID 1159520); further: nearly all actives have a fitted effect of over 50% in size; further: potency means the concentration at half of the fitted maximal effect
# How it was run: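 Tet-on ROR gamma CHO cells (1,000/well) were plated 4 hr, given compounds in DMSO for 2 hr at 37 C, then induced with 1 uM final doxycycline for 16 hr. Viability was read as ATP by CellTiter-Glo luminescence after 30 min.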
# [7] = qHTS assay to identify small molecule agonists of the AP-1 signaling pathway - cell viability counter screen (AID 1159525; calls by dose curve; further: nearly all actives have a fitted effect of over 55% in size)
# How it was run: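 ME-180 AP-1-bla, 2500 cells/well, Opti-MEM + 0.5% dialyzed FBS; overnight 37 °C; cpd 15-pt titration, 5 h 37 °C; CellTiter-Glo 30 min RT; luminescence read; normalised to TOAB and DMSO controls.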
# [8] = molecular target: Retinoic acid receptor RXR-alpha (Homo sapiens) (UniProt P19793); assay: qHTS assay to identify small molecule agonists of the RXR signaling pathway (AID 1159527; calls by dose curve; further: nearly all actives have a fitted effect of over 35% in size; further: potency means the concentration at half of the fitted maximal effect)
# How it was run: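 Beta-lactamase reporter assay, agonist format. Engineered HEK 293T line, charcoal-stripped FBS at 2%, overnight (16 hr) exposure, fluorescence at 460 and 530 nm after 405 nm excitation.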
# [9] = qHTS assay to identify small molecule agonists of the RXR signaling pathway - cell viability counter screen (AID 1159529); further: nearly all actives have a fitted effect of over 50% in size; further: potency means the concentration at half of the fitted maximal effect
# How it was run: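 Same-well viability check after the LiveBLAzer FRET read: CellTiter-Glo added, luminescence measured after 30 min at room temperature. Reporter HEK 293T cells had been treated with compounds for 16 hr following a 5 hr preincubation.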
# [10] = qHTS assay to identify small molecule antagonists of the retinoid acid receptor (RAR) signaling pathway - cell viability counter screen (AID 1159551); further: nearly all actives have a fitted effect of over 35% in size
# How it was run: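 C3RL4 RARE-luciferase cells, 1,000/well, incubated overnight, then dosed with compound plus 1 uM retinol (final). After 6 hr at 37 C, viability read by CellTiter-Glo ATP luminescence following 30 min at room temperature.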
# [11] = molecular target: Nuclear receptor ROR-gamma (Homo sapiens) (UniProt P51449); assay: qHTS assay to identify small molecule antagonists of the retinoid-related orphan receptor gamma (ROR-gamma) signaling pathway (AID 1159521; further: nearly all actives have a fitted effect of over 50% in size; further: potency means the concentration at half of the fitted maximal effect)
# How it was run: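 CHO cells expressing RORγ under a TET-on promoter, luciferase under RORE control. Dox 1 uM final, 16 h; compounds added 2 h prior. Luminescence decrease measured.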
# [12] = qHTS assay to identify small molecule antagonists of the retinoic acid receptor (RAR) signaling pathway (AID 1159552; further: nearly all actives have a fitted effect of over 50% in size; further: potency means the concentration at half of the fitted maximal effect)
# How it was run: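 Readout: luciferase luminescence, 30 min post-reagent at RT. Setup: C3RL4 RARE reporter cells, compounds plus retinol 1 uM final, 6 hr incubation at 37 C and 5% CO2.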
# [13] = qHTS assay to identify small molecule agonists of the retinoic acid receptor (RAR) signaling pathway (AID 1159553); conditions: C3RL4 RARE luciferase reporter, agonist, 6 h; activation: at 73.3 µM (top of the series); further: potency means the concentration at half of the fitted maximal effect
# How it was run: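 C3RL4 RARE-luciferase cells were seeded at 1,000/well and grown overnight at 37 C, then exposed to compounds for 6 hr at 37 C, 5% CO2. Luciferase reagent was added and luminescence was read after 30 min at room temperature.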
# [14] = qHTS assay to identify small molecule agonists of the AP-1 signaling pathway (AID 1159526; calls by dose curve)
# [15] = qHTS assay to identify small molecule agonists of the estrogen related receptor (ERR) signaling pathway (AID 1224820)
# How it was run: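 Cells: ERR line from NTP, 2,000/well. Pre-incubation 6 h, 37 C/5% CO2. Compound (DMSO) pin transfer, 18 h 37 C. One-Glo, 30 min RT, luminescence.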
# [16] = test system: estrogen-related receptor alpha (ERRalpha) with PGC-1alpha coactivator, human; assay: qHTS assay to identify small molecule antagonists of the estrogen related receptor signaling pathway with the pleiotropic PPARgamma coactivator (PGC) (AID 1224821; calls by dose curve)
# How it was run: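 Luminescent read-out (One-Glo, 30 min at room temperature) following 18 h treatment of PGC/ERR cells at 37 C with compounds delivered in DMSO. Cells had settled 6 h at 37 C/5% CO2 before dosing.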
# [17] = qHTS assay to identify small molecule agonists of the estrogen related receptor signaling pathway with the pleiotropic PPARgamma coactivator (PGC) (AID 1224823)
# How it was run: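 Steps: plate PGC/ERR cells at 2,000 cells/well; incubate 6 h, 37 C/5% CO2; pin-transfer compounds (DMSO); incubate 18 h, 37 C; add One-Glo; 30 min RT; read luminescence.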
# [18] = qHTS assay to identify small molecule antagonists of the estrogen related receptor (ERR) signaling pathway (AID 1224819)
# How it was run: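 ERR reporter cell line (NTP) plated at 2,000 cells/well, settled 6 h at 37C/5% CO2, then exposed to LOPAC compounds for 18 h at 37C. One-Glo luciferase luminescence read after 30 min at room temperature.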
# [19] = qHTS assay to identify small molecule antagonists of the estrogen related receptor signaling pathway with the pleiotropic PPARgamma coactivator (PGC) cell viability counter screen (AID 1224822;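 further: viability read after 17.5 h compound exposure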)
# How it was run: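 PGC/ERR cells rested 6 h, then compound-treated 17.5 h at 37 C. CellTiter-Fluor added for 30 min at 37 C, viability measured by fluorescence intensity.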
# Chain of Retinoic acid receptor RXR-alpha (Homo sapiens) (P19793 whole entry, looked up): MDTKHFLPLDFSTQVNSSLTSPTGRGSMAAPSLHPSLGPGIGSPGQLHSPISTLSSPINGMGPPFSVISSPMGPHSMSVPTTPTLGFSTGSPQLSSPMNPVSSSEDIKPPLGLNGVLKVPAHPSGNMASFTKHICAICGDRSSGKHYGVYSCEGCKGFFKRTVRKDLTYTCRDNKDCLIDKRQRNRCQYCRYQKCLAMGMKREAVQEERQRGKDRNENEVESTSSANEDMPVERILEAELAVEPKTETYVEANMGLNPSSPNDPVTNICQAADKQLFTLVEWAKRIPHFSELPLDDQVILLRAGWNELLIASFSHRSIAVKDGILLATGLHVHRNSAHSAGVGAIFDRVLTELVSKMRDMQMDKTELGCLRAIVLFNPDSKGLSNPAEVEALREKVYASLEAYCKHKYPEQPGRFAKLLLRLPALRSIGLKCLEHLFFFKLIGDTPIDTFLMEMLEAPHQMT
Compound,Potency [1],Potency [2],Potency [3],Potency [4],Potency [5],Potency [6],Potency [7],Potency [8],Potency [9],Potency [10],Potency [11],Potency [12],Potency [13],Potency [14],outcome [15],outcome [16],outcome [17],outcome [18],outcome [19]
C/C=C/C=C/C=O,inactive,inactive,inactive,inactive,inactive,inactive,inactive,inactive,inactive,inactive,–,–,–,–,–,–,–,–,–
CCOC(=O)OC(C)OC(=O)[C@@H]1N2C(=O)[C@@H](NC(=O)[C@H](N)c3ccccc3)[C@H]2SC1(C)C (some centres undefined),inactive,inactive,inactive,inactive,inactive,inactive,inactive,inactive,inactive,inactive,inactive,inactive,inactive,–,–,–,–,–,–
CCCCN1CCCC1C(=O)Nc1c(C)cc(C)cc1C (centres undefined),–,inactive,inactive,inactive,inactive,inactive,inactive,inactive,–,inactive,–,inactive,inactive,–,–,–,–,–,–
O=C(OCC(O)CO)c1ccccc1Nc1ccnc2cc(Cl)ccc12 (centres undefined),–,inactive,inactive,inactive,inactive,–,inactive,–,inactive,inactive,–,inactive,–,inactive,–,–,–,–,–
CN(C(=O)CN(CCO)CC(=O)N(C)C(C)(C)Cc1ccccc1)C(C)(C)Cc1ccccc1,inactive,–,inactive,inactive,inactive,29.8 µM (active),–,–,–,–,26.6 µM (active),29.8 µM (active),inactive,–,–,–,–,–,–
C/C=C(/C(=C/C)c1ccc(O)cc1)c1ccc(O)cc1,inactive,–,inactive,inactive,inactive,–,–,–,–,inactive,inactive,–,inactive,inactive,–,–,–,–,–
C[C@@H](O)[C@H]1C(=O)N2C(C(=O)O)=C([C@H]3CCCO3)S[C@H]12,–,–,inactive,inactive,inactive,inactive,inactive,inactive,inactive,inactive,inactive,inactive,inactive,–,–,–,–,–,–
CCOC(=O)C1=C(C)NC(C)=C(C(=O)OC)C1c1cccc(Cl)c1Cl (centres undefined),–,–,inactive,inactive,inactive,–,inactive,inactive,–,inactive,inactive,–,inactive,inactive,inactive,inactive,inactive,–,–
O=C(O)c1ccc(OCCCOc2ccc(C(=O)O)cc2)cc1,inactive,inactive,inactive,inactive,inactive,inactive,inactive,inactive,inactive,inactive,–,–,–,inactive,–,–,–,–,–
CCCCCCCCCCC(=O)O,–,–,inactive,inactive,inactive,inactive,inactive,49.6 µM (active),inactive,inactive,–,inactive,inactive,inactive,–,–,–,–,–
CN1C(C(=O)Nc2ccccn2)=C(O)c2sccc2S1(=O)=O,–,–,inactive,inactive,inactive,inactive,inactive,inactive,inactive,inactive,inactive,inactive,29.8 µM (active),–,–,–,–,–,–
CC1=Nc2ccc3ccccc3c2C1(C)C,inactive,inactive,inactive,inactive,inactive,inactive,inactive,–,inactive,inactive,–,inactive,–,–,–,–,–,–,–
C=C1c2cccc(O)c2C(O)=C2C(=O)[C@]3(O)C(O)=C(C(N)=O)C(=O)[C@@H](N(C)C)[C@@H]3[C@@H](O)[C@H]12,inactive,inactive,inactive,inactive,inactive,inactive,inactive,inactive,inactive,inactive,–,inactive,inactive,inactive,–,–,–,–,–
c1cc(N(CC2CO2)CC2CO2)ccc1Cc1ccc(N(CC2CO2)CC2CO2)cc1 (centres undefined),–,inactive,inactive,inactive,inactive,54.5 µM (active),inactive,–,inactive,inactive,–,inactive,30.6 µM (active),–,–,–,–,–,–
CC(C)=CC(=O)C=C(C)C,–,inactive,inactive,inactive,inactive,inactive,inactive,inactive,inactive,inactive,–,inactive,inactive,inactive,–,–,–,–,–
CC(CN(C)C)C(C)(O)Cc1ccc(Cl)cc1 (centres undefined),inactive,inactive,inactive,inactive,inactive,inactive,inactive,inactive,inactive,inactive,–,–,inactive,inactive,–,–,–,–,–
CN(C)CCN1C(=O)c2ccccc2N(C)c2ccccc21,inactive,–,inactive,inactive,–,inactive,–,inactive,inactive,inactive,inactive,–,inactive,–,–,–,–,–,–
C=CC(=O)OCC1CC2CC1C1CCC(COC(=O)C=C)C21 (centres undefined),–,–,inactive,inactive,–,–,inactive,–,43.6 µM (active),–,54.5 µM (active),8.63 µM (active),–,–,–,–,–,–,–
Cc1ccccc1S,inactive,inactive,inactive,inactive,–,inactive,–,–,inactive,inactive,inactive,–,–,inactive,–,–,–,–,–
O=C1Cc2cc(Cl)ccc2N1,inactive,inactive,inactive,inactive,–,inactive,inactive,inactive,inactive,inactive,inactive,–,inactive,inactive,–,–,–,–,–
C[C@]1(Cn2ccnn2)[C@H](C(=O)O)N2C(=O)C[C@H]2S1(=O)=O,inactive,inactive,inactive,inactive,–,inactive,inactive,–,inactive,inactive,–,–,–,–,–,–,–,–,–
CN1C(=O)c2ccccc2C1=O,–,–,inactive,inactive,–,inactive,–,–,inactive,inactive,inactive,inactive,inactive,inactive,inactive,inactive,inactive,inactive,inactive
